Compound activity from PubChem.
A selection: hits, their analogues and other compounds. The true share with any hit is near 4.3%.
DRD3 antagonist: antagonists of human D3 dopamine receptor; max response, negative = inhibition, %; P35462; D3R cells, DiscoveRx beta-arrestin luminescence, antagonist mode; stronger effect = lower value; 360,000 tested, 2.5% active; in the data active means max response below about -50%; inconclusive means no clear call, values can overlap the other calls; further: on the % scale 0 is the no-effect control and ±100 the full control effect
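Cells plated overnight at 1500 cells/well, then exposed to library compounds with dopamine controls for 90 minutes at 37 degrees C. DiscoveRx reagent added for 30–60 minutes at room temperature; luminescence read, quantitative HTS format.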
GLP1R inv ag: acts as inverse agonist at human GLP-1 receptor | P43220 | HEK293 GLP-1R CRE-luciferase, luminescence, 24 h; GLP-1R form is constitutively active | Potency, µM (series often up to 38.3 µM), for the others: top-dose activity change, negative = inhibition, hits mostly inhibitors | 410,000 tested, 1.6% active | AID 624417; further: potency means the concentration at half of the fitted maximal effect; on the % scale 0 is the no-effect control and ±100 the full control effect; nearly all actives have a fitted effect of over 55% in size
Target sequence (P43220 whole entry, looked up): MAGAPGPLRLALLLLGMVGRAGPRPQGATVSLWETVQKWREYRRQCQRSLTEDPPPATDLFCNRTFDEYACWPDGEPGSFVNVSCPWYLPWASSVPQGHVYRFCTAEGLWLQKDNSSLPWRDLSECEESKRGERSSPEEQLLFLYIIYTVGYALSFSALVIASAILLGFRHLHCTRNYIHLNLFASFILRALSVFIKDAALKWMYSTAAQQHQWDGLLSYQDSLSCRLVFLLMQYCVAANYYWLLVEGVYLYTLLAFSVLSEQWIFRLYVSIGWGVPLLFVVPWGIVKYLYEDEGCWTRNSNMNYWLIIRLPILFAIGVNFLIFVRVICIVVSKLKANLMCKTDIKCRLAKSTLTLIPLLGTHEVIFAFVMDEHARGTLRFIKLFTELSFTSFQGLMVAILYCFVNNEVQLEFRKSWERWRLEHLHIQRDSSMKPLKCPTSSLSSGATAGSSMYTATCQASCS
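GLP-1R inverse agonism mode: basal reporter luminescence in engineered HEK293 cells measured after one day of compound exposure at 37 deg C, with a 12 min room-temperature detection step.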
D3 ag: activates the human D3 dopamine receptor; P35462; D3R DiscoveRx beta-arrestin cells, luminescence, 90 min; max activation, %; 410,000 tested, 0.58% active; AID 652048; in the data active means max activation above about 30%; further: 0% is about no effect
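Cells at 1500/well, incubated overnight, then treated with pinned compounds (dopamine as control) for 90 min at 37 degrees C. DiscoveRx reagent added for 30 - 60 minutes at room temperature; luminescence read.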
GLP-1R agonist: GLP-1 receptor (human) agonism. Potency, µM (series often up to 45.6 µM), inactives show top-dose activation, most hits filed as activators. P43220. HEK293 GLP-1R CRE-luciferase, luminescence, 4-6 h; cells express a hypersensitive GLP-1R form. 380,000 tested, 0.007% active. AID 624172; further: potency means the concentration at half of the fitted maximal effect; % of control where 0% means no effect
The depositor's hits bear a star; ! = not active in a repeat; [ ] = another dose, or the depositor's remark. Unless noted, the call rests on the fitted dose curve; in most records, active means well fitted curve in the direction sought with a large enough effect; inconclusive means small, poorly fitted or top-dose-only effect, or another doubt; inactive means no such curve, though single readings can be large; an effect the other way counts as inactive or inconclusive.

For c1ccc(CCC2Cc3ccccc3N2)cc1 (configuration not stated) the results were DRD3 antagonist -17, GLP1R inv ag 0%, D3 ag 1 and GLP-1R agonist 22%.
`COc1cc(C)cc2oc(=O)c(CC(=O)N3CCN(C(=O)C4COc5ccccc5O4)CC3)c(C)c12` (configuration not stated) gave DRD3 antagonist 37, GLP1R inv ag 10µM*, D3 ag 7 and GLP-1R agonist -6%.
For CCC(=O)O[C@H]1CC[C@H]2[C@@H]3CCc4cc(O)ccc4[C@H]3CC[C@]12C the results were D3 ag 17.
`CCN(c1ccccc1)S(=O)(=O)c1ccc(C(=O)NCC(c2cccs2)N(C)C)cc1` (configuration not stated) gave DRD3 antagonist -52*, GLP1R inv ag -5%[0.307 µM], D3 ag -13 and GLP-1R agonist 4%.
`COc1cccc(OC)c1OCCN1CCC(C(=O)NC(c2ccccc2)c2ncccc2C)CC1` (configuration not stated) gave DRD3 antagonist inconclusive, GLP1R inv ag -28%, D3 ag -18 and GLP-1R agonist -6%.
For NC1=NC2(CCCCC2)N=C(Nc2ccc(F)cc2F)N1 the results were DRD3 antagonist 10, GLP1R inv ag 0%, D3 ag 5 and GLP-1R agonist -11%.
Screening CCc1c(C2(O)CCCCC2)[nH]c2cnccc12 returned DRD3 antagonist -53*, GLP1R inv ag -1%, D3 ag -7 and GLP-1R agonist 10%.
For COc1ccc(N2CCN(CCCNC(=O)c3ccc(CS(=O)(=O)c4ccc(OC)cc4)o3)CC2)cc1 the results were DRD3 antagonist -11, GLP1R inv ag inconclusive, D3 ag 18 and GLP-1R agonist 2%.
CCN1CCCC1CN(Cc1cc2ccc(C)cc2[nH]c1=O)C(=S)Nc1cccc(OC)c1 (configuration not stated) was read as DRD3 antagonist -88*, GLP1R inv ag inconclusive, D3 ag -14 and GLP-1R agonist 4%.
COc1ccc(CCNc2ccncn2)cc1OC was read as DRD3 antagonist 26, GLP1R inv ag 0%, D3 ag 31* and GLP-1R agonist 1%.
Screening Cc1cccc(Oc2nc(-c3ccccn3)nc3ccccc23)c1 returned DRD3 antagonist 5, GLP1R inv ag 1.3µM*, D3 ag -8 and GLP-1R agonist 15%.
`COc1cc(NC(=O)c2noc3c2CC(C)CC3)c(OC)cc1Cl` (configuration not stated) gave GLP1R inv ag -4% and D3 ag -18.
COc1cccc(NC(=O)[C@H](NC(=O)[C@@H]2Cc3ccccc3CN2)c2ccccc2)c1 was read as DRD3 antagonist -92*, GLP1R inv ag inconclusive, D3 ag -18 and GLP-1R agonist 4%.
Screening Cc1ccccc1Oc1nnc(-c2cccs2)c2ccccc12 returned DRD3 antagonist inconclusive, GLP1R inv ag inconclusive, D3 ag -11 and GLP-1R agonist 15%.
`Cc1ccccc1C(=O)N1CC/C(=N\OS(=O)(=O)O)c2ccc(Cl)cc21` gave D3 ag 6.
`CCCCN(CC)CCCNC(=O)c1cc2cc3ccc(C)cc3nc2o1` gave DRD3 antagonist -10, GLP1R inv ag -7%, D3 ag -7 and GLP-1R agonist 17%.
`CCN(CC)S(=O)(=O)c1ccc(N/N=C(\C)c2ccc(OC)cc2O)nc1` gave DRD3 antagonist -10, GLP1R inv ag 2.5µM*, D3 ag 2 and GLP-1R agonist 0%.
For Cc1cccc(C)c1OCc1cc(C(=O)N(Cc2c(C)nn(C)c2C)C2CC2)no1 the results were DRD3 antagonist 20, GLP1R inv ag 7.9µM*, D3 ag 23 and GLP-1R agonist 4%.
O=C(Nc1nc2ccccc2n1CCN1CCCC1)C1CCCCC1 was read as DRD3 antagonist -82*, GLP1R inv ag inconclusive, D3 ag 1 and GLP-1R agonist -8%.
`COc1cccc2c1ncc1c(-c3ccc(C)cc3)nn(-c3cccc([N+](=O)[O-])c3)c12` gave GLP1R inv ag 16% and D3 ag -1.
CN(Cc1ccccc1)C(=O)c1cc2ccccc2o1 was read as DRD3 antagonist -9, GLP1R inv ag 6%, D3 ag 0 and GLP-1R agonist -1%.
